Bioassay records as filed in PubChem BioAssay.
This is a sample that favours compounds with a hit; in the whole collection about 4% have one here.
CSC inhib: cancer stem cell inhibition | actives 1.1% (n = 300,000) | inhibition, % at 7.5 µM | cancer stem cell-like cells viability, luminescence; in the data active = inhibition above about 75%; tested in HMLE shEcad cells
Mdm2 MdmX PPI: human Mdm2/MdmX binding inhibition. O15151+Q00987. SaOS-2 split-luciferase Mdm2/MdmX complementation, luminescence. inhibition, % at 8 µM. actives 3% (n = 330,000). AID 485346;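 active = inhibition of at least 50% at 8 µM in the primary screen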
Target sequence (O15151 whole entry, looked up): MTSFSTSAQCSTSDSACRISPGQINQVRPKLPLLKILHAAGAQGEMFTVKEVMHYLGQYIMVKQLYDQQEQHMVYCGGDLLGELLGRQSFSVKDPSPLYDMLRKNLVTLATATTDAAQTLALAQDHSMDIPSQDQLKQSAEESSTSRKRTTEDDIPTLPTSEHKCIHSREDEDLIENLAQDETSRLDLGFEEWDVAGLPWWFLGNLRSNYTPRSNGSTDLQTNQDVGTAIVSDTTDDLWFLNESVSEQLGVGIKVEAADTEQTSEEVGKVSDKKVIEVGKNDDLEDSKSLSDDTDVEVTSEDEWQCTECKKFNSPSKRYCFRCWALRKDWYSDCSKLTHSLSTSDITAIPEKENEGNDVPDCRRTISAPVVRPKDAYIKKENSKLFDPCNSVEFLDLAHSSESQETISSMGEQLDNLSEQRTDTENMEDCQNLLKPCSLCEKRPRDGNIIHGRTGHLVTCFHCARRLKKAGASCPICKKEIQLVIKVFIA
Target sequence (Q00987 whole entry, looked up): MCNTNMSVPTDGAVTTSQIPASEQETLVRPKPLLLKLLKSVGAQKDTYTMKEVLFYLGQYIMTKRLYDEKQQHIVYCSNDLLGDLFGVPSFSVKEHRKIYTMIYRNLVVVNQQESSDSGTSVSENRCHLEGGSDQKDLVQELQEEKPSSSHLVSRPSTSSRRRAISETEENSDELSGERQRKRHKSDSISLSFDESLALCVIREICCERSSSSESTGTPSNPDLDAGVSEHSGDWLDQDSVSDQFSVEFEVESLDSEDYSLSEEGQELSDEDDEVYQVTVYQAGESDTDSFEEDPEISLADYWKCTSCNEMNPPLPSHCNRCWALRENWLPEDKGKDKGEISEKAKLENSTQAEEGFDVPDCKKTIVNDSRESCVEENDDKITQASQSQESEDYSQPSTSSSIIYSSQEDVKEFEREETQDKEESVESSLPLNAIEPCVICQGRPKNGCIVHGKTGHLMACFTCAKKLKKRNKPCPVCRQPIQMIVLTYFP
Beta apoptosis: blocks beta cell apoptosis; actives 0.8% (n = 300,000); protection from apoptosis, % (concentration not given with the values); INS-1E cytokine-induced death, ATP luminescence, 48 h; percent of positive-control rescue, neutral wells zero; AID 435005;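 active = Every replicate reaches about 75%, or at least half do and their mean reaches it too, limit read from the data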;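 note: 0% = cytokine-treated negative control wells and 100% = positive control rescue; higher means more ATP so stronger rescue from cytokine killing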
PAX8 inh HTS: inhibitors of PAX8 transcriptional activity in RMG-I cells | RMG-I TPO-luciferase reporter, SteadyGlo, 24 h | inhibition, % at 12.6 µM | actives 1.2% (n = 360,000) | AID 652154;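 active = mean replicate inhibition at least 60% with every replicate also reaching 60%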;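 note: luciferase light reporting Pax8 driven TPO promoter activity; plate controls were median of neutral control wells for no effect and mitoxantrone controls for full effect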
Gli-Sufu antag: antagonists of Gli-Sufu signaling. Sufu-KO-LIGHT fibroblasts, Gli luciferase reporter luminescence. inhibition, % at 5 µM. actives 0.74% (n = 340,000). AID 588413;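 active = inhibition above about 55%, limit read from the data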;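 note: 0% = DMSO-treated cells and 100% = wells with medium but no cells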
Shn3 inh set2: Schnurri-3 reporter inhibition in Clone20 osteoblasts. Clone20 osteoblast Shn3 3'UTR firefly luciferase, 24 h. inhibition, % at 12.5 µM. actives 0.52% (n = 360,000). AID 588674;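 active = mean inhibition of at least 75% with every replicate also reaching 75%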;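 note: 0% = median of neutral control wells and 100% = pilot-screen positive control compound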
Mdm2-MdmX conf: human Mdm2/MdmX binding inhibition, confirmed. shares compounds with Mdm2 MdmX PPI. luminescent assay. inhibition, % at 8 µM. actives 55% (n = 10,000). AID 489028; in the data active = inhibition above about 40%
Full FLuc ctr: inhibits full-length luciferase, flagging false Mdm2/MdmX hits; inhibition, % at 8 µM; shares compounds with Mdm2 MdmX PPI; actives 77% (n = 6,200); AID 504607; SaOS-2 full-length luciferase counterscreen, luminescence;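 active = mean inhibition at 8 µM reaching about 37%, which flags the compound as non-specific, limit read from the data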;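 note: p53-null SaOS-2 cells with luciferase driven by a doxycycline-inducible promoter; compound on cells about two nights before reading with doxycycline added after day one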
* marks the source's active call; other numbers are inactive results; / = no result given.

SMILES | CSC inhib | Mdm2 MdmX PPI | Beta apoptosis | PAX8 inh HTS | Gli-Sufu antag | Shn3 inh set2 | Mdm2-MdmX conf | Full FLuc ctr
CCc1ccc(S(=O)(=O)Nc2cc3c(cc2C)n(C)c(=O)n3C)cc1 | 33.6 | 57.9* | 56.4 | 34.6 | 65.2* | 73.9 | 55.0* | 59.5*
COc1ccccc1Oc1ccc(-c2cnc3ccccc3n2)cc1[N+](=O)[O-] | 3.8 | 0.2 | 6.9 | -11.2 | -12.1 | -3.8 | / | /
C/C(=N\NC(=O)c1ccccc1O)c1ccc(NC(=O)Cc2ccccc2)cc1 | -4.5 | 50.7* | 22.6 | 12.1 | -8.4 | -7.5 | 20.1 | /
C/C(=N\Nc1cc(C)nc(-c2ccccc2O)n1)c1ccccc1O | 80.4* | 89.4* | -1.7 | -8.3 | 1.2 | -14.8 | 82.0* | 40.9*
CSc1ccc(S(=O)(=O)N2c3ccccc3CC2C)cc1 (stereo not drawn) | 38.5 | 53.2* | 6.0 | 43.8 | 0.8 | 8.5 | 54.2* | 65.1*
CCOC(=O)NC(=O)/C(C#N)=N\Nc1cccc(Cl)c1 | 36.6 | 58.6* | 0.8 | -17.8 | 1.5 | -1.5 | 63.6* | 57.9*
N#Cc1ccc(-c2ccc(C3Nc4ccccc4C(=O)N3O)o2)cc1 (stereo not drawn) | 11.3 | 23.5 | 14.5 | 4.6 | -0.3 | -21.8 | / | /
NC1=NC[C@H](CC2CCCCC2)N1CCc1cc(C(F)(F)F)cc(C(F)(F)F)c1 | 101.9* | 100.2* | 40.0 | -14.3 | 6.0 | 64.7 | 81.2* | 59.5*
O=C(Cc1ccccn1)NCC[C@@H]1CC[C@H](NS(=O)(=O)c2ccc(F)cc2)[C@H](CO)O1 | / | / | / | 51.4 | / | / | / | /
O=c1c2ccccc2c(C=Nc2cccc(O)c2)c(O)n1-c1ccc2c(c1)OCO2 | 51.6 | 81.7* | 26.0 | / | -27.3 | 47.6 | 36.4 | /
COc1ccc(OC)c(NC(=O)c2oc3ccccc3c2NC(=O)C2CC2)c1 | -0.9 | 57.9* | 8.6 | 0.1 | -4.4 | -1.6 | 17.6 | /
COc1cccc(NC(=O)Nc2ccc3c(c2)N(C)C(=O)CS3)c1 | -19.5 | 50.0* | -1.5 | -46.5 | 39.7 | -17.9 | 27.1 | /
Cc1nc(SCC(=O)NCC2CCCO2)c2cc(-c3ccccc3)sc2n1 (stereo not drawn) | / | 71.3* | 1.8 | -44.6 | -19.9 | -22.8 | 15.1 | /
COCC(=O)N/N=C\c1cccc(OC)c1OC/C=C/c1ccccc1 | 14.4 | 54.9* | 1.1 | -1.8 | -7.1 | 17.7 | 37.8 | /
C=CCNC(=O)[C@H]1[C@@H]2C(=O)O[C@@H](c3ccccc3)[C@@H](c3ccccc3)N2[C@@H](c2ccc(O)cc2)[C@]12C(=O)N(C(=O)OCCOC)c1ccc(C#CC3(O)CCCCCC3)cc12 | / | / | / | -9.9 | / | / | / | /
O=C(CN1CCOCC1)NCC[C@@H]1CC[C@H](NS(=O)(=O)c2ccc(F)cc2)[C@@H](CO)O1 | / | / | / | 11.2 | / | / | / | /
CO[C@@H]1CN(C)C(=O)c2cc(NC(=O)C3CC3)ccc2OC[C@@H](C)N(Cc2ccc(F)cc2)C[C@H]1C | / | / | / | 13.7 | / | / | / | /
CO[C@@H]1CN(C)C(=O)c2ccc(NC(=O)c3nc4ccccc4s3)cc2OC[C@@H](C)N(Cc2ccncc2)C[C@H]1C | / | / | / | 37.2 | / | / | / | /
CC(=O)/C(N=Nc1cccc(C(F)(F)F)c1)=C(\C)O | 1.3 | -16.3 | -4.1 | -1.1 | 5.8 | 12.9 | / | /
C[C@@H]1CN([C@H](C)CO)S(=O)(=O)c2ccc(C#Cc3cccnc3)cc2O[C@H]1CN(C)C(=O)Nc1ccc2c(c1)OCO2 | / | / | / | -1.1 | / | / | / | /
COC(=O)c1c(NS(=O)(=O)c2ccc3ccccc3c2)sc2c1CCCC2 | 47.1 | 7.0 | 0.2 | / | 1.4 | 14.5 | / | /
C[C@@H]1CCCCO[C@H](CN(C)Cc2ccc(C(F)(F)F)cc2)[C@@H](C)CN([C@H](C)CO)C(=O)c2cc(NS(=O)(=O)c3ccc(Cl)cc3)ccc2O1 | / | / | / | -14.2 | / | / | / | /
C[C@H]1CN([C@@H](C)CO)C(=O)Cc2cc(NC(=O)C3CC3)ccc2O[C@@H]1CN(C)C(=O)Nc1ccccc1 | / | / | / | 1.9 | / | / | / | /
Cc1cc(C(=O)COC(=O)c2ccncc2)c(C)n1Cc1ccco1 | -7.7 | 43.5 | -2.5 | -18.4 | 8.5 | -38.0 | / | /
N=c1n(CCN2CCCCC2)c2ccccc2n1CC(O)c1cccc(Br)c1 (stereo not drawn) | 22.0 | 97.8* | 72.9 | / | -0.3 | 68.0 | 78.5* | 34.4
SMILES | CSC inhib | Mdm2 MdmX PPI | Beta apoptosis | PAX8 inh HTS | Gli-Sufu antag | Shn3 inh set2 | Mdm2-MdmX conf | Full FLuc ctr
CNc1nc(Nc2ccc(Br)cc2)nc(N)c1[N+](=O)[O-] | 0.5 | 66.9* | -3.4 | -19.5 | -39.6 | -51.5 | -20.1 | /
O=c1cc(-c2ccc(Cl)cc2)oc(=O)[nH]1 | -0.3 | 2.2 | -5.7 | 22.0 | 8.6 | -2.4 | / | /
CCOc1cccc(/C=N/NC(=O)c2cc(-c3cccn3C)n[nH]2)c1O | -6.0 | 62.9* | / | 53.5 | 11.2 | 87.7* | 62.5* | 51.6*
Cn1cnc2nc[nH]c2c1=S | / | / | / | -3.2 | -3.3 | 10.0 | / | /
COc1ccc(Nc2nc(N)c([N+](=O)[O-])c(NC3CCCCC3)n2)cc1 | 100.9* | 69.7* | 3.3 | 20.1 | -12.7 | -16.3 | 11.9 | /
C[C@H]1CN([C@@H](C)CO)S(=O)(=O)c2ccc(C#Cc3ccccc3)cc2O[C@H]1CN(C)C(=O)Nc1ccc2c(c1)OCO2 | / | / | / | 55.2 | / | / | / | /
Cn1nnnc1Sc1ncnc2scc(-c3cccc4ccccc34)c12 | / | 96.9* | -1.7 | 40.1 | 15.8 | -4.3 | 54.9* | 22.0
COc1ccc(NC(=O)c2cc(=O)c3ccccc3o2)cc1Cl | 1.4 | 52.0* | 7.0 | 35.4 | -8.2 | -17.9 | 46.6* | 94.8*
Cc1noc(C)c1S(=O)(=O)N(C)C[C@@H]1OCCCC[C@@H](C)Oc2ccc(NC(=O)Cc3ccccc3)cc2C(=O)N([C@@H](C)CO)C[C@H]1C | / | / | / | -6.4 | / | / | / | /
C[C@@H]1CN([C@@H](C)CO)C(=O)c2cccc(NC(=O)Nc3ccc4c(c3)OCO4)c2O[C@@H]1CN(C)C | / | / | / | -7.1 | / | / | / | /
COc1ccc(S(=O)(=O)Nc2ccc3c(c2)CC(=O)N([C@H](C)CO)C[C@H](C)[C@H](CN(C)Cc2ccc(C(=O)O)cc2)O3)cc1 | / | / | / | -16.2 | / | / | / | /
C/C=C/c1ccc2c(c1)O[C@@H](CN(C)C(=O)C1CCCCC1)[C@@H](C)CN([C@@H](C)CO)S2(=O)=O | / | / | / | -17.2 | / | / | / | /
Cc1ccc2nc(N/N=C\c3ccc([N+](=O)[O-])o3)nc(-c3ccccc3)c2c1 | 52.9 | 66.8* | / | / | -9.1 | -5.5 | 30.0 | /
Cc1[nH]nc2ncc(C(=O)c3cc(F)ccc3O)cc12 | -11.7 | 52.3* | -12.1 | / | 6.8 | 8.6 | 35.0 | 61.1*
COc1cc(NC(=O)CCS(=O)(=O)c2ccc3c(c2)oc(=O)n3C)cc(OC)c1OC | -2.1 | 31.8 | -3.2 | -2.6 | 4.5 | -5.4 | / | /
Cc1nc(S(=O)(=O)N(C)c2ccccc2)c(C#N)c(C)c1Cl | -11.8 | 96.2* | -3.7 | / | -13.3 | -10.4 | 93.4* | 57.4*
